Screening results: PubChem, several laboratories
An excerpt weighted towards active compounds, which were near 22% of everything screened.
CYP2C9 inh: blocks human cytochrome P450 2C9; CYP2C9 Supersomes, luciferin-H conversion, luminescence; AID 777; inhibition, % at 5 µM; P11712; 20% of 96,000 active;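 active means blocking of liver enzyme CYP2C9 beyond about 50% at 5 µM, limit read from the data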
CYP2C19 activ: activators of human cytochrome P450 2C19; P33261; recombinant CYP2C19, luciferin-H EGE luminescence; active compounds read high; 0 = fully inhibited enzyme, 1 = untreated enzyme; activation factor at 5 µM; 96,000 tested, under 10 active; AID 1025;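 active means activation factor of at least 2 at 5 µM in the primary screen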;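 further: 0 = wells with 2.5 mM tranylcypromine and 1 = vehicle-only wells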
Target sequence (P33261 whole entry, looked up): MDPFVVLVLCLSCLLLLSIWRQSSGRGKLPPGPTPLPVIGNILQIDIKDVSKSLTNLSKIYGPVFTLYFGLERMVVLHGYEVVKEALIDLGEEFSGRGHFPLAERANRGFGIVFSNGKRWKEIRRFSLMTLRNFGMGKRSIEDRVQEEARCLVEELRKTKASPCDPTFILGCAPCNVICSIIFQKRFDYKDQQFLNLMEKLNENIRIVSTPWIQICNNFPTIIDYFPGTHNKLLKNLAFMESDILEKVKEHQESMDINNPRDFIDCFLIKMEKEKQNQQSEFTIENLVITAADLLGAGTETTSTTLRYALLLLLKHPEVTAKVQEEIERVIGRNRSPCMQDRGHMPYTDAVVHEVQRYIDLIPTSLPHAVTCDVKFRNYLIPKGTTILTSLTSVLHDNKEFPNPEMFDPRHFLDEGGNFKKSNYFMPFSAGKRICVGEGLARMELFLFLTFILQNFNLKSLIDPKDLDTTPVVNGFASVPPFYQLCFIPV
CYP2C19 inhib: inhibitors of human CYP2C19; P33261; CYP2C19 Supersomes, luciferin-H EGE luminescence, 30 min; inhibition, % at 5 µM; 21% of 96,000 active; AID 778;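 active means CYP2C19 inhibition above a set limit at 5 µM in the primary screen, cut at about 50% in these data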;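 further: plate controls were negative control wells for no effect and 2.5 mM tranylcypromine positive control for full effect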
Measles CPE: protection of cells from measles virus; Measles virus-infected cells, CPE protection, absorbance; protection (pct of control), % at 4 µM; 1.5% of 140,000 active; AID 841; in the data active means protection mostly above about 24%, no sharp cut-off; inactive means mostly below about 26%
CYP2C9 act: CYP2C9 (human) activation; activation factor at 5 µM; P11712; AID 1024; 1.4% of 96,000 active; recombinant CYP2C9, luciferin-H conversion, luminescence; active compounds read high; factor 1 = untreated enzyme, 0 = blocked;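 active means activation factor of 2 or more for CYP2C9 at a 5 µM dose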;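 further: 0 = sulfaphenazole-blocked wells and 1 = vehicle-only wells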
* marks the source's active call; other numbers are inactive results; x = not tested or not shown.

SMILES	CYP2C9 inh	CYP2C19 activ	CYP2C19 inhib	Measles CPE	CYP2C9 act
CCOc1ccccc1N1C(=O)NC(=O)C(CCc2ccncc2)(CCc2ccncc2)C1=O	x	x	x	5.2	x
COc1ccc(C=C2C(=O)N(C)C(=O)N(C)C2=O)cc1CSc1ccccn1	24.8	0.4	58.0*	5.2	0.8
CCCC(C)C1(CC)C(=O)NC(=Nc2ccccc2)NC1=O (stereo not drawn)	x	x	x	4.2	x
O=c1[nH]c(=S)n(Cc2ccc(F)cc2)c(O)c1/C=N/N1CCCCC1	x	x	x	10.9	x
CCOP(=O)(Cc1cc(C#N)oc1C)OCC	x	x	x	1.9	x
Cc1ccsc1-c1nc(CSCC(=O)N2CCC3(CC2)OCCO3)c(C)o1	1.0	0.3	67.2*	5.4	1
CCOC(=O)C1=C(N)Oc2cc(C)oc(=O)c2C12C(=O)N1c3c(cccc32)C(C)CC1(C)C (stereo not drawn)	-7.5	0.9	9.8	10.2	1.1
COc1ccc(Br)cc1CN1CCN(C(=O)Cc2ccccc2)CC1	81.1*	0.1	87.8*	8.2	0.2
Cc1ccccc1-c1nc(CS(=O)CC(=O)N2CCC3(CC2)OCCO3)c(C)o1 (stereo not drawn)	2.2	0.9	14.7	3.7	1
O=C(c1cc(S(=O)(=O)N2CCCCC2)ccc1F)N1CCC2(CC1)OCCO2	22.0	1	2.8	15.1	0.8
CCCCn1c(O)c(C(CC)=NCc2cccnc2)c(=O)[nH]c1=O	60.1*	0.1	91.2*	4.5	0.4
O=c1cccc2n1CC1CC2CN(C(c2ccccc2)c2sc3ncnn3c2O)C1 (stereo not drawn)	25.5	1.2	-21.0	29.2	0.7
CC1=C(C(=O)N2CCC3(CC2)OCCO3)C2(CCC(C)CC2)OC1=O (stereo not drawn)	44.8	0.1	92.7*	19.6	0.6
COc1ccc(CCNCc2ccccn2)cc1OC	9.0	0.9	14.1	8.0	0.9
FC(F)(F)c1cccc(-n2nnnc2C2(N3CCOCC3)CCCCC2)c1	26.4	0.4	56.6*	4.5	0.7
O=C1/C(=C\c2cc3c(cc2Br)OCO3)N2CCC1CC2	x	x	x	3.7	x
CN1CCC2(CC1)C(C#N)=C(N)NC(S)=C2C#N	x	x	x	5.7	x
CC(=NCc1cccnc1)c1c(O)n(-c2ccccc2)c(=O)[nH]c1=O	16.6	0.4	56.9*	8.2	0.8
O=C(c1csc2c1CCCCC2)N1CCC2(CC1)OCCO2	-37.5	0	98.4*	7.3	1.4
O=P(NS(=O)(=O)c1ccc(Br)cc1)(Oc1ccccc1)Oc1ccccc1	98.1*	0.6	42.0	7.6	0
O=C(C1CCN(S(=O)(=O)N2CCOCC2)CC1)N1CCC2(CC1)OCCO2	-15.8	1.1	-10.9	11.3	1.2
Cc1ccc2occ(CN3CC4CC(C3)c3cccc(=O)n3C4)c(=O)c2c1 (stereo not drawn)	46.8	0.7	29.9	11.4	0.5
CN(C)CC#CCC(O)(c1ccccc1)C1CCCC1 (stereo not drawn)	20.2	0.5	54.8*	16.5	0.8
CCOC(=O)C(O)(c1ccc(N(CC)S(=O)(=O)c2ccccc2)cc1)C(F)(F)F (stereo not drawn)	74.2*	0.4	60.7*	7.0	0.3
O=C(c1cccn2c(=O)c3ccc(Cl)cc3nc12)N1CCC2(CC1)OCCO2	14.2	0.9	13.5	14.4	0.9
SMILES	CYP2C9 inh	CYP2C19 activ	CYP2C19 inhib	Measles CPE	CYP2C9 act
Fc1ccc(CCNCc2ccc(Br)cc2)cc1	x	x	x	5.9	x
CCOc1ccc(CC2C(=O)NC(=O)N(c3ccc(CC)cc3)C2=O)cc1 (stereo not drawn)	66.7*	0.6	38.9	22.5	0.3
COc1ccc2c(c1)CC1(CN2C)C(=O)NC(=O)N(CCc2ccccc2)C1=O (stereo not drawn)	34.0	0.9	13.5	4.5	0.7
C=C1C(O)(c2ccccc2)C2CC[N+]1(C)CC2 (stereo not drawn)	0.9	0.9	5.5	3.9	1
Cc1ccc(-n2nc(C)c3c2NC(=O)CSC3c2ccc3c(c2)OCO3)cc1 (stereo not drawn)	44.2	0.7	33.5	x	0.6
CC(=O)OC1(c2ccc(C)cc2)CN2CCC1c1ccccc12 (stereo not drawn)	-27.3	0	98.6*	22.5	1.3
CN(C)CCc1nc2ccccc2c(=O)n1-c1ccccc1	1.5	1	2.9	22.6	1
CN1C(=O)c2ccccc2Sc2ccc(C(=O)N3CCC4(CC3)OCCO4)cc21	28.1	1	0.5	12.1	0.7
O=C(c1cccc(N2CCCC2=O)c1)N1CCC2(CC1)OCCO2	-18.7	1	1.9	18.3	1.2
O=C1NC(=O)[C@]2(Cc3ccccc3N3CCN(c4ccccc4)CC32)C(=O)N1Cc1ccccc1 (stereo partly drawn)	91.0*	0.3	71.4*	5.8	0.1
